Assay results reported in PubChem BioAssay AID1259336 (Sattelle Laboratory, UCL Respiratory, Division of Medicine, …, 2017).
Activity calls are given as the source filed them. No stated cut-off is given here; in the data, active means log2 fold change growth below about -1.8; inactive means the rest.

Assay: anthelmintic activity against nematode growth – whole organism, log2 fold change (AID 1259336);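 further: growth scored by imaging after five days at 20 °C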
Conditions: C. elegans growth, anthelmintic screen; hits give low values
For `O=C(Nc1ccc(C(F)(F)F)c(C(F)(F)F)c1)c1cc(Cl)ccc1O`, the log2 fold change growth was 0.513 (inactive).
For `COc1cc2ncnc(NC3CCN(Cc4ccccc4)CC3)c2cc1OC`, the log2 fold change growth was -0.116 (inactive).
With `CN(C)CCNC(=O)N1CCCN(c2ncnc3cc(-c4ccccc4)sc23)CC1` the log2 fold change growth was -0.255 (inactive).
With `C[C@H](Oc1ccccc1)C(=O)Nc1nc(-c2ccccn2)cs1` the log2 fold change growth was -0.519 (inactive).
With `CC(C)(C)OC(=O)N1CCN(c2cc(-c3ccc(Oc4ccccc4)cc3)[nH]n2)CC1` the log2 fold change growth was -0.56 (inactive).
In the case of `CCc1nc2ccc(C(=O)NCc3ccc4c(c3)OCO4)cn2c1N(C)Cc1cccs1`, the log2 fold change growth is reported as -0.917 (inactive).
For `C[C@H]1CS(=O)(=O)CCN1/N=C/c1ccc([N+](=O)[O-])o1`, the log2 fold change growth was 0.236 (inactive).
With `Cc1ccc(S(=O)(=O)Nc2ccc(CN3CCN(C(=O)c4cccc(C#N)c4)CC3)cc2)cc1` the log2 fold change growth was 0.152 (inactive).
With `C[C@H]1COC2(CCN(c3nc(=O)c4cc(C(F)(F)F)cc([N+](=O)[O-])c4s3)CC2)O1` the log2 fold change growth was -0.284 (inactive).
With `O=C(Nc1cccc(Cl)c1)c1cnc(N2CCN(c3ccncc3)CC2)c(Cl)c1` the log2 fold change growth was -0.57 (inactive).
In the case of `CC1CCCN(C(=O)C(C)Nc2cc(Cl)ccc2N2CCOCC2)C1` (stereo not drawn), the log2 fold change growth is reported as 0.538 (inactive).
For `CNC1C(OC2C(OC3C(O)C(O)C(N=C(N)N)C(O)C3N=C(N)N)OC(C)C2(O)C=O)OC(CO)C(O)C1O` (stereo not drawn), the log2 fold change growth was -0.00587 (inactive).
For `N[C@@H](CC(=O)c1ccc(Cl)cc1Cl)C(Cl)(Cl)Cl`, the log2 fold change growth was -0.444 (inactive).
For `NS(=O)(=O)c1cccc(-c2ccc3ncc(N4CCOCC4)nc3c2)c1`, the log2 fold change growth was -0.363 (inactive).
In the case of `CNc1cc(C)nc([C@@H]2CN(C(=O)c3n[nH]c4ccccc34)CCO2)c1`, the log2 fold change growth is reported as 0.0798 (inactive).
For `O=C(Nc1nnc(-c2ccc(Cl)cc2)o1)c1cccc(C(F)(F)F)c1`, the log2 fold change growth was -1.36 (inactive).
For `CC(C)(C)c1cc(C(=O)Nc2cccnc2)cc(C(=O)Nc2cccnc2)c1`, the log2 fold change growth was 0.00293 (inactive).
In the case of `O=C([C@H](Cc1c[nH]c2ccccc12)NS(=O)(=O)c1ccc(Cl)cc1)N1CCCCC1`, the log2 fold change growth is reported as -0.129 (inactive).
For `COc1ccccc1CNC(=O)c1cc(C2CC2)nc2c1cnn2C(C)C`, the log2 fold change growth was -0.297 (inactive).
In the case of `CC(C)[C@H](NC(=O)Cc1cccc2ccccc12)C(=O)Nc1cccc(C#N)c1`, the log2 fold change growth is reported as 0.334 (inactive).
In the case of `CC(=O)N1CCc2cc3nc(C)cc(C)c3cc21`, the log2 fold change growth is reported as 0.139 (inactive).
In the case of `c1ccc2c(c1)CN(CC1CC1)CC1(CCN(Cc3c[nH]c4cnccc34)CC1)O2`, the log2 fold change growth is reported as 0.264 (inactive).
In the case of `CCCCc1ccc(C(=O)Nc2nccc3ccccc23)nc1`, the log2 fold change growth is reported as 0.243 (inactive).
With `CNC(=O)c1nn(C)c2c1C(C)(C)Cc1cnc(Nc3ccc(N4CCN(C)CC4)cc3)nc1-2` the log2 fold change growth was 0.103 (inactive).
In the case of `CCc1ccc([C@@H]2C[C@H](C(F)(F)F)n3ncc(C(=O)NCc4ccc(OC)cc4)c3N2)cc1`, the log2 fold change growth is reported as -1.82 (active).
In the case of `CS(=O)(=O)c1cccc(-c2cnc3[nH]cc(-c4ccc(CCC(=O)O)cc4)c3c2)c1`, the log2 fold change growth is reported as 0.172 (inactive).
For `Clc1ccc(CCNc2cc(-c3ccccc3)nc3ncnn23)cc1`, the log2 fold change growth was -0.81 (inactive).
With `CCCn1c(CNc2ccccc2O)nc2ccccc21` the log2 fold change growth was 0.228 (inactive).
In the case of `Cc1[nH]c2cc(F)cc(F)c2c(=O)c1-c1ccc(Oc2ccc(OC(F)(F)F)cc2)cc1`, the log2 fold change growth is reported as -0.247 (inactive).
For `Cc1cccc(-c2nc(Nc3ccncn3)c3sccc3n2)n1`, the log2 fold change growth was 0.438 (inactive).
With `CCS(=O)(=O)N(Cc1ccco1)Cc1cc2ccc(C)cc2[nH]c1=O` the log2 fold change growth was 0.443 (inactive).
In the case of `CCOc1ccc(-c2nc(NC(=O)CS(=O)(=O)c3ccccc3)sc2C)cc1`, the log2 fold change growth is reported as -1.31 (inactive).
For `OCCc1ccc(Nc2nccc(-c3nnc4ccccn34)n2)cc1`, the log2 fold change growth was -0.0214 (inactive).
For `CC(C)(C)c1ccc(N[C@@H]2CCCC[C@H]2NC(=O)c2ccco2)cc1`, the log2 fold change growth was 0.519 (inactive).
With `CC[C@H](C)NC(=O)c1ccc(NC(=O)C2(c3ccccc3)CCCC2)cc1` the log2 fold change growth was 0.546 (inactive).
For `O=C(C1CCCCC1)N1CC(=O)N2CCc3ccccc3[C@@H]2C1`, the log2 fold change growth was 0.303 (inactive).
With `Cc1cc2nc(NC(=O)C(C)(C)C)nc(Cl)c2n1Cc1ccc(Cl)cc1` the log2 fold change growth was 0.316 (inactive).
With `OCc1ccc(-c2cncc(Nc3cccc(Cl)c3)c2)cc1` the log2 fold change growth was -0.873 (inactive).
